Records with an inconclusive call do not appear. Calls of active or inactive are those of the source. Unless noted, calls come from the whole dose curve; as a rule, active = well fitted curve in the direction sought with a large enough effect in the repeat runs; inconclusive = weak or mixed curves; inactive = no such curve, though single readings can be large; an effect the other way counts as inactive or inconclusive.
Assays:
[1] = A CellTox Green Cytotoxicity Assay to monitor cytotoxicity in HEK293 cells - 32 hour (AID 1224881); note: nearly all actives have a fitted effect of over 40% in size; note: potency is the fitted concentration of half-maximal effect
Method in brief: (§1)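 Homogeneous no-lysis format: HEK293 cell suspension mixed with CellTox Green reagent, seeded, incubated 5 h at 37 C/5% CO2, then dosed by pintool with compound in DMSO.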

[2] = A CellTox Green Cytotoxicity Assay to monitor cytotoxicity in HEK293 cells - 8 hour (AID 1224884); note: nearly all actives have a fitted effect of over 35% in size
Method in brief: as §1

[3] = qHTS RealTime-Glo MT Cell Viability Assay in HepG2 cells - 16 hour (AID 1224885); note: nearly all actives have a fitted effect of over 50% in size; note: potency is the fitted concentration of half-maximal effect
Method in brief: (§2)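 HepG2 cells (600/well) were dispensed with RealTime-Glo reagents, incubated 5 h at 37 °C, then treated with compounds in DMSO for up to 40 h. Nonlytic NanoLuc luminescence reflecting viable cells was read at each stated time point.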

[4] = qHTS RealTime-Glo MT Cell Viability Assay in HEK293 cells - 24 hour (AID 1224886); note: top concentration of the series differs between compounds; nearly all actives have a fitted effect of over 50% in size
Method in brief: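 HEK293 cells seeded with NanoLuc/prosubstrate reagent, rested 5 h at 37 C, then dosed and kept at 37 C up to 40 h. Nonlytic real-time luminescence from viable cells read at 0, 8, 16, 24, 32 and 40 h.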

[5] = qHTS RealTime-Glo MT Cell Viability Assay in HEK293 cells - 8 hour (AID 1224887); note: nearly all actives have a fitted effect of over 50% in size; note: potency is the fitted concentration of half-maximal effect
Method in brief: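 Measured as luminescence from the same continuously cultured HEK293 wells at successive time points (0, 8, 16, 24, 32, 40 h) after compound addition. Reagent present from seeding; dosing at 5 h; incubation 37 C.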

[6] = A CellTox Green Cytotoxicity Assay to monitor cytotoxicity in HEK293 cells - 16 hour (AID 1224888); note: nearly all actives have a fitted effect of over 35% in size; note: potency is the fitted concentration of half-maximal effect
Method in brief: as §1

[7] = qHTS RealTime-Glo MT Cell Viability Assay in HepG2 cells - 0 hour (AID 1224889); note: nearly all actives have a fitted effect of over 50% in size; note: potency is the fitted concentration of half-maximal effect
Method in brief: as §2

[8] = A CellTox Green Cytotoxicity Assay to monitor cytotoxicity in HepG2 cells - 8 hour (AID 1224890); note: nearly all actives have a fitted effect of over 45% in size; note: potency is the fitted concentration of half-maximal effect
Method in brief: (§3)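 Fluorescent DNA-binding dye, 600 HepG2 cells/well, 5 h preincubation then compound in DMSO; same plates read at 0–40 h, 37 C.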

[9] = qHTS assay to identify small molecule antagonists of the estrogen receptor alpha (ER-alpha) signaling pathway using the BG1 cell line in the presence of 0.1 nM 17-beta-estradiol - cell viability counter screen (AID 1259241); note: nearly all actives have a fitted effect of over 40% in size; note: potency is the fitted concentration of half-maximal effect
Method in brief: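 VM7Luc4E2 cells (endogenous full-length ER-alpha, 4xERE-luciferase), cultured 5 days in charcoal-stripped serum, exposed to compounds with 0.1 nM 17beta-estradiol (final) for 22 hr at 37C. Viability read in same wells as live-cell protease fluorescence after 30 min.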

[10] = qHTS assay to identify small molecule antagonists of the androgen receptor (AR) signaling pathway using the MDA cell line in the presence of 0.5 nM R1881 - cell viability counter screen (AID 1259242); note: nearly all actives have a fitted effect of over 45% in size; note: potency is the fitted concentration of half-maximal effect
Method in brief: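 Human breast carcinoma MDA-kb2 cells, cultured without CO2, receive compounds alongside 0.5 nM (final) R1881 agonist. After 16 hr at 37C, viability is taken as live-cell protease signal.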

[11] = qHTS assay to identify small molecule HDAC inhibitors (AID 1259364);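 note: wild-type HCT-116 cells with endogenous class I/II HDAC activity; top concentration of the series differs between compounds; nearly all actives have a fitted effect of over 45% in size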
Method in brief: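 After a 2 hr compound incubation (37C, 5% CO2), HCT-116 cells seeded at 1,500/well the day before received HDAC-Glo reagent; signal read as luminescence after 30 min at room temperature.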

[12] = qHTS assay to identify small molecule HDAC inhibitors - cell viability counter screen (AID 1259365)
Method in brief: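 Wild-type HCT-116 cells, 1,500/well, cultured overnight, then compound-treated 2 h at 37 C. Viability measured as ATP luminescence with CellTiter-Glo after 30 min at room temperature.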

[13] = qHTS assay to identify small molecule agonists of the sonic hedgehog signaling (Shh) pathway - cell viability counter screen (AID 1259366); note: nearly all actives have a fitted effect of over 50% in size; note: potency is the fitted concentration of half-maximal effect
Method in brief: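 NIH/3T3-derived Gli1-Luc reporter cells, 2,000 per well, received compound after 4 h and were treated about 23 h at 37C. Viability measured in the same wells by CellTiter-Fluor fluorescence after 1 h.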

[14] = qHTS assay to identify small molecule antagonists of the sonic hedgehog signaling (Shh) pathway - cell viability counter screen (AID 1259367); note: nearly all actives have a fitted effect of over 55% in size; note: potency is the fitted concentration of half-maximal effect
Method in brief: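 Cytotoxicity was assessed in parallel with Shh reporter activity by measuring live-cell protease fluorescence (CellTiter-Fluor) in NIH/3T3 cells stably carrying Gli1-Luc, treated with compound under conditioned medium stimulation for 23 hr plus 1 hr reagent incubation.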

[15] = qHTS assay to identify small molecule agonists of the sonic hedgehog signaling (Shh) pathway (AID 1259368; calls by dose curve;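 note: NIH/3T3-derived 3T3Gli1-Luc cells carrying a stable Gli1-driven firefly luciferase reporter; series mostly up to about 92 µM; nearly all actives have a fitted effect of over 15% in size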)
Method in brief: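 Stable NIH/3T3 Gli1-Luc reporter clone; 24 hr cpd exposure after a 4 hr settling period; luminescence endpoint.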

[16] = A CellTox Green Cytotoxicity Assay to monitor cytotoxicity in HepG2 cells - 0 hour (AID 1224882); note: nearly all actives have a fitted effect of over 35% in size
Method in brief: as §3

[17] = A CellTox Green Cytotoxicity Assay to monitor cytotoxicity in HepG2 cells - 32 hour (AID 1224883); note: nearly all actives have a fitted effect of over 50% in size
Method in brief: as §3

[18] = biological target: Estrogen receptor (Homo sapiens) (UniProt P03372); assay: qHTS assay to identify small molecule antagonists of the estrogen receptor alpha (ER-alpha) signaling pathway using the BG1 cell line in the presence of 0.1 nM 17-beta-estradiol (AID 1259244); note: nearly all actives have a fitted effect of over 50% in size
Chain of Estrogen receptor (Homo sapiens) (P03372 whole entry, looked up): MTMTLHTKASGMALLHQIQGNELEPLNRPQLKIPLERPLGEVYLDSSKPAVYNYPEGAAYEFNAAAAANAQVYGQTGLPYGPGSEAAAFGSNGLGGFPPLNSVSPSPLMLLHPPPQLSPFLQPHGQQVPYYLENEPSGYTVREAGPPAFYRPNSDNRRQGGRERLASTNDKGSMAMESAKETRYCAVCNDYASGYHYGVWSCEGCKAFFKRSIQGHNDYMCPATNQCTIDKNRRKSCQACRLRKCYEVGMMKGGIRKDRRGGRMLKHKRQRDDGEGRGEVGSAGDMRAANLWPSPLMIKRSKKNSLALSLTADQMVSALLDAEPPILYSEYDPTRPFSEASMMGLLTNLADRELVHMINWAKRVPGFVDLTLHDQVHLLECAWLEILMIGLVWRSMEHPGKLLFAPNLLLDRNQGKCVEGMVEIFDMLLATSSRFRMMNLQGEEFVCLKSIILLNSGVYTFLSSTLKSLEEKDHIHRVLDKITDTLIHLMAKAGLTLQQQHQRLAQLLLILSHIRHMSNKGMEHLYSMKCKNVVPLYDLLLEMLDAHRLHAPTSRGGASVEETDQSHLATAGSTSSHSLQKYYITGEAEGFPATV
Method in brief: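 Seeding of stripped-serum-adapted VM7Luc4E2 cells, 24 h attachment, compound transfer, then 0.1 nM final 17beta-estradiol; after 22 h incubation, ONE-Glo reagent and luminescence reading.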

[19] = qHTS assay to identify small molecule phospholipidosis (PLD) inducers (AID 1259344; active = well fitted curve in the direction sought with a large enough effect; an effect the other way counts as inactive or inconclusive)
Method in brief: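 Cells (HepG2, 900 per well) attach for 4 h, receive LipidTOX Red and compound together, incubate 24 h at 37 C, are fixed 30 min with paraformaldehyde/Hoechst, then imaged at one site per well.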

[20] = biological target: Androgen receptor (Homo sapiens) (UniProt P10275); assay: qHTS assay to identify small molecule antagonists of the androgen receptor (AR) signaling pathway using the MDA cell line in the presence of 0.5 nM R1881 (AID 1259243); note: nearly all actives have a fitted effect of over 50% in size; note: potency is the fitted concentration of half-maximal effect
Chain of Androgen receptor (Homo sapiens) (P10275 whole entry, looked up): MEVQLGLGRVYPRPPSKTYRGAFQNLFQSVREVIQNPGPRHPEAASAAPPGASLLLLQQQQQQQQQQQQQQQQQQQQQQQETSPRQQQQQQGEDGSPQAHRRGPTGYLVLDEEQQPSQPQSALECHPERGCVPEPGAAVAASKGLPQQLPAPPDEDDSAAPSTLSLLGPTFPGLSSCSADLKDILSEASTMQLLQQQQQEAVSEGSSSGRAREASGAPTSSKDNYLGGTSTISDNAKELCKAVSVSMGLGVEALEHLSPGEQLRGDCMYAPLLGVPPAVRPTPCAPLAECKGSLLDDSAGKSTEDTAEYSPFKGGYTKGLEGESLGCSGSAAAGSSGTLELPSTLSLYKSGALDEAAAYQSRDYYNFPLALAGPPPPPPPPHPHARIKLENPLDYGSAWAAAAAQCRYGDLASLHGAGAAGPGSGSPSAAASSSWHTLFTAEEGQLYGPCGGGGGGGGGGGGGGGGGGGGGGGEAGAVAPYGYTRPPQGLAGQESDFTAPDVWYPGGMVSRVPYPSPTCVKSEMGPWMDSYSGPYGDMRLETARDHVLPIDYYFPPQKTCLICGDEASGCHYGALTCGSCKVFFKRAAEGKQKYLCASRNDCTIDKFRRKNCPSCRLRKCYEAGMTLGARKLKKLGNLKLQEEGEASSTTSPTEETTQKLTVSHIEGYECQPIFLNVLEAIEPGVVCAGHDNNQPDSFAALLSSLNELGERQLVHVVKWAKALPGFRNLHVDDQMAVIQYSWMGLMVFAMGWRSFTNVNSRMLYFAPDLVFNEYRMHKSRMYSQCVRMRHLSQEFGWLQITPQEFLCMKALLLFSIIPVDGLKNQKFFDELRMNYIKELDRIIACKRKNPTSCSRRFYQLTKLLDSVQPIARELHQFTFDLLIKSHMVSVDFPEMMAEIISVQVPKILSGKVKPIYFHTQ
Method in brief: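 Cells: MDA-kb2 (MMTV-luc). Stimulus: 0.5 nM R1881. Time: 16 hr, 37C, no CO2. Detection: ONE-Glo luminescence after 30 min at RT.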
% is set by controls: 0 for no effect and ±100 for the full control effect.

CCCCCCCCCCCCCCCC(=O)OC/C=C(C)/C=C/C=C(C)/C=C/C1=C(C)CCCC1(C)C
inactive: Potency [1] | Potency [2] | Potency [3] | Potency [4] | Potency [5] | Potency [6] | Potency [7] | Potency [8] | Potency [9] | Potency [10] | Potency [11] | outcome [12] | Potency [13] | Potency [14] | outcome [15]

O=C(O)C(c1ccc(Cl)cc1)c1ccc(Cl)cc1
inactive: Potency [16] | Potency [17] | Potency [2] | Potency [3] | Potency [4] | Potency [5] | Potency [6] | Potency [7] | Potency [8] | Potency [9] | Potency [10] | Potency [18] | Potency [11] | outcome [12] | Potency [13] | Potency [14] | outcome [15]

c1ccc(-c2nc[nH]c2-c2ccccc2)cc1
inactive: Potency [1] | Potency [2] | Potency [4] | Potency [5] | Potency [6] | Potency [7] | Potency [9] | Potency [10] | Potency [19] | Potency [11] | outcome [12] | Potency [13] | Potency [14] | outcome [15]

CC(C)(C)c1ccc(S)cc1
inactive: Potency [1] | Potency [3] | Potency [4] | Potency [5] | Potency [6] | Potency [7] | Potency [8] | Potency [9] | Potency [10] | Potency [18] | Potency [11] | outcome [12] | Potency [14] | outcome [15]

CC(C)=CCCC(C)CC=O (centres undefined)
inactive: Potency [1] | Potency [17] | Potency [3] | Potency [4] | Potency [5] | Potency [6] | Potency [7] | Potency [8] | Potency [9] | Potency [10] | Potency [11] | outcome [12] | Potency [14] | outcome [15]

O=C(O)Cc1sc(-c2ccccc2)nc1-c1ccc(Cl)cc1
inactive: Potency [16] | Potency [17] | Potency [2] | Potency [3] | Potency [4] | Potency [5] | Potency [6] | Potency [7] | Potency [8] | Potency [9] | Potency [10] | Potency [20] | Potency [18] | Potency [19] | Potency [11] | outcome [12] | Potency [13] | Potency [14] | outcome [15]

CC(=O)OCCc1ccccc1
inactive: Potency [16] | Potency [17] | Potency [2] | Potency [3] | Potency [4] | Potency [5] | Potency [6] | Potency [7] | Potency [8] | Potency [9] | Potency [10] | Potency [18] | Potency [11] | outcome [12] | Potency [13] | Potency [14] | outcome [15]

NC(N)=NN=C(/C=C/c1ccc([N+](=O)[O-])o1)/C=C/c1ccc([N+](=O)[O-])o1
inactive: Potency [7] | Potency [19] | Potency [11]
active: Potency [1] 8.49 µM | Potency [3] 2.13 µM | Potency [5] 6.01 µM | Potency [6] 9.52 µM | Potency [8] 9.52 µM | Potency [9] 11.9 µM | Potency [10] 6.68 µM | Potency [20] 1.88 µM | Potency [13] 2.37 µM | Potency [14] 2.37 µM

C1CCC2OC2C1 (centres undefined)
inactive: Potency [16] | Potency [17] | Potency [2] | Potency [3] | Potency [4] | Potency [5] | Potency [6] | Potency [7] | Potency [8] | Potency [9] | Potency [10] | Potency [20] | Potency [11] | Potency [13] | Potency [14] | outcome [15]

CCOC(=O)C1=C(C)NC(C)=C(C(=O)OC)C1c1cccc([N+](=O)[O-])c1 (centres undefined)
inactive: Potency [1] | Potency [17] | Potency [2] | Potency [6] | Potency [8] | Potency [9] | Potency [10] | Potency [18] | Potency [19] | Potency [11] | outcome [12] | Potency [14] | outcome [15]
active: Potency [7] 7.56 µM

C=CC[N+]1([C@H]2C[C@H]3[C@@H]4CC[C@H]5C[C@H](OC(C)=O)[C@@H](N6CCCCC6)C[C@]5(C)[C@H]4CC[C@]3(C)[C@H]2OC(=O)CC)CCCCC1
inactive: Potency [16] | Potency [17] | Potency [2] | Potency [3] | Potency [4] | Potency [5] | Potency [6] | Potency [7] | Potency [8] | Potency [9] | Potency [10] | Potency [18] | PLD induction [19] -0.411% [at 7.66 µM] | Potency [11] | outcome [12] | Potency [13] | Potency [14] | outcome [15]

O=C(Nc1ccccc1)OCC(CN1CCCCC1)OC(=O)Nc1ccccc1 (centres undefined)
inactive: Potency [1] | Potency [3] | Potency [6] | Potency [7] | Potency [8] | Potency [9] | Potency [10] | Potency [18] | Potency [19] | Potency [11] | outcome [12] | Potency [14] | outcome [15]

CC(=O)Nc1ccc(/C=N/NC(N)=S)cc1
inactive: Potency [1] | Potency [2] | Potency [3] | Potency [4] | Potency [5] | Potency [6] | Potency [7] | Potency [8] | Potency [9] | Potency [10] | Potency [19] | Potency [11] | outcome [12] | Potency [13] | Potency [14] | outcome [15]

c1ccc(OCc2ccc(CCCN3CCOCC3)cc2)cc1
inactive: Potency [1] | Potency [2] | Potency [6] | Potency [7] | Potency [10] | Potency [19] | outcome [12] | Potency [13] | Potency [14] | outcome [15]
active: Potency [20] 29.8 µM

CCOC(=O)CC(=O)c1cc(F)c(Cl)nc1Cl
inactive: Potency [16] | Potency [17] | Potency [2] | Potency [3] | Potency [5] | Potency [7] | Potency [8] | Potency [9] | Potency [10] | Potency [18] | Potency [11] | Potency [13] | Potency [14] | outcome [15]

CN1CCC(=C2c3ccccc3CCc3sccc32)CC1
inactive: Potency [2] | Potency [3] | Potency [4] | Potency [5] | Potency [6] | Potency [7] | Potency [8] | Potency [9] | Potency [10] | Potency [11] | outcome [12] | Potency [13] | Potency [14] | outcome [15]

— PubChem BioAssay (Tox21)
